Measured values published in PubChem BioAssay (NCATS).
Results filed as inconclusive are left out. Activity calls are given as the source filed them. Calls follow the shape of the dose curve; as a rule, active = well fitted inhibition curve with a large enough effect; inconclusive = small, poorly fitted or top-dose-only effect; inactive = no such curve, though single readings can be large or run the other way.

Each compound was assayed against Cytochrome P450 2D6 (Homo sapiens) (UniProt P10635) (assay: qHTS Assay for Inhibitors and Substrates of Cytochrome P450 2D6 (AID 891; also: nearly all actives have a fitted effect of over 60% in size)). Settings: recombinant CYP2D6, luciferin-ME EGE luminescence.
Summary of the method: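 Human CYP2D6 (5 nM) with 30 uM Luciferin-ME EGE (at Km) in 100 mM KPO4, compound preincubated 10 min, then NADPH regeneration system for 60 min at room temperature. Luciferin read by luminescence; normalized to 1.43 uM quinidine.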
Potency is read from the fitted curve at half-maximal effect.

Cytochrome P450 2D6 (Homo sapiens), sequence (P10635 whole entry, looked up): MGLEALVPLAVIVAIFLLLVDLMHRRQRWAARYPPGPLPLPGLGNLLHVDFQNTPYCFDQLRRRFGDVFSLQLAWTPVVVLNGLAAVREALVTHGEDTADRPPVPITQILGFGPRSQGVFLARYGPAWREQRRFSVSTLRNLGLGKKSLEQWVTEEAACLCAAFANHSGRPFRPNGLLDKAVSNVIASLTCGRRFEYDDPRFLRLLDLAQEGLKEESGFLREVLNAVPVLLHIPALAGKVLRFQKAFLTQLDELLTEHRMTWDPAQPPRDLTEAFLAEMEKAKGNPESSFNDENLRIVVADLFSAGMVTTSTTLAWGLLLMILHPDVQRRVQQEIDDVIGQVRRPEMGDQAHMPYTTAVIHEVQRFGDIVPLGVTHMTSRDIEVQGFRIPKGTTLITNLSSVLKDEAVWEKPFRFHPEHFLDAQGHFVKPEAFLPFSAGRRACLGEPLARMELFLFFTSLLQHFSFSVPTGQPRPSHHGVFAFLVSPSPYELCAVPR

Compound	Potency
Cc1c(-c2ccccc2)oc2c(C(=O)OCCN3CCCCC3)cccc2c1=O	7.94 µM (active)
CCc1cc(Cl)c(OC)c(C(=O)NC[C@@H]2CCCN2CC)c1O	0.0501 µM (active)
CCN(CC)CCNc1ccc(CO)c2sc3ccccc3c(=O)c12	5.01 µM (active)
CCCCc1cc2ccccc2c(OCCN(C)C)n1	2 µM (active)
